Hits are enriched below; roughly 0.59% of the tested compounds scored in any of these assays.
Chronic BCR inh: qHTS Assay to Find Inhibitors of Chronic Active B-Cell Receptor Signaling; ABC-DLBCL IkBa-CBG/CBR reporter, luminescence ratio, 4 h; Potency, µM (highest dose often 46.1 µM), inactives show top-dose activity change, negative = inhibition, usual class: inhibitors; 340,000 compounds, 0.05% hits; active means well fitted inhibition curve with a large enough effect in the signal ratio, with a control signal flat, not every such curve was filed as active; inconclusive means small, poorly fitted or top-dose-only effect, or effect the other way, or a change in a side signal; the % refers to the signal ratio;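 further: potency means the concentration at half of the fitted maximal effect; plate controls were basal doxycycline-induced cells for no effect and cells given 10 µM MG132 for full effect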
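Cell line TMD8 (human ABC DLBCL), stably expressing tet-inducible CBG68-IkBa fusion and CBR; IMDM/0.5% FBS; cpd up to 46 uM; dox induction, 4 h, 37C/5% CO2; dual luminescence; green/red ratio; MG132 control.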
RXFP1 agonist: qHTS Assay for Agonists of the Relaxin Receptor RXFP1. Relaxin receptor 1 (Homo sapiens), Q9HBX9. HEK293T-RXFP1 cAMP TR-FRET, 30 min; response scale: percent of porcine relaxin response, buffer zero. Potency, µM (series often up to 57.5 µM), without a hit: at the top dose activation, usual class: activators. 370,000 compounds, 0.3% hits; further: potency means the concentration at half of the fitted maximal effect; nearly all actives have a fitted effect of over 60% in size
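Agonist response is measured as cAMP accumulation in an RXFP1-transfected HEK293T line under PDE4 inhibition. Values are scaled between buffer-only and 29 nM porcine relaxin, and EC50s come from standard Hill equation fits.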
B2AR arrestin: qHTS assay of beta-arrestin-biased ligands of beta2-adrenergic receptor; Beta-2 adrenergic receptor (Homo sapiens), P07550; beta-arrestin recruitment to beta2AR, cell-based reporter; Potency, µM (series often up to 46.1 µM), without a hit: top-dose activation, hits mostly activators; 330,000 compounds, 0.02% hits; AID 492947, 2010;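 further: potency means the concentration at half of the fitted maximal effect; 0% = DMSO controls and full agonism = EC100 isoproterenol or metaproterenol; nearly all actives have a fitted effect of over 65% in size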
Target sequence (P07550 whole entry, looked up): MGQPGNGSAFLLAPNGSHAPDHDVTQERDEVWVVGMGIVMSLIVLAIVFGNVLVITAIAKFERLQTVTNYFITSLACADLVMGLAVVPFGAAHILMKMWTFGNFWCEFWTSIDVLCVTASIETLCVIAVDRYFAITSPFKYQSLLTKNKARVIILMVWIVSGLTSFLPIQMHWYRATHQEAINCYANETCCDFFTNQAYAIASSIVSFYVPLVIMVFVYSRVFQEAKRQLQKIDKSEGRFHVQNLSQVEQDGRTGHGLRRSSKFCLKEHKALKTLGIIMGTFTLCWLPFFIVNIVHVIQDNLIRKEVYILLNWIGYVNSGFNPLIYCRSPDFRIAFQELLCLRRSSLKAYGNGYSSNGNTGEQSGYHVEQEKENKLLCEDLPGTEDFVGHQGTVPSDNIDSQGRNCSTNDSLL
RXFP1 antagonist: qHTS Assay for Antagonists of the Relaxin Receptor RXFP1 | Relaxin receptor 1 (Homo sapiens), Q9HBX9 | HEK293-RXFP1, relaxin-stimulated cAMP HTRF, 30 min; stronger effect = lower value | activity change, negative = inhibition, % at 57.5 µM | 350,000 compounds, 0.59% hits;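 active means activity change of -60% or lower, but not beyond a set lower limit; inconclusive means change between -60% and -40%, or beyond the set limit; inactive means change above -40%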
* marks the source's active call; other numbers are inactive results; ? = inconclusive; . = not tested or not shown. Unless noted, the call rests on the fitted dose curve; in most records, active means well fitted activation curve with a large enough effect; inconclusive means small, poorly fitted or top-dose-only effect; inactive means flat fitted curve, though single readings scatter. Unless noted, on the % scale 0 is the no-effect control and ±100 the full control effect.

SMILES	Chronic BCR inh	RXFP1 agonist	B2AR arrestin	RXFP1 antagonist
Cc1cc(C=O)c(C)n1-c1ccc(Oc2ccc([N+](=O)[O-])cn2)cc1	1%	2%	0%	-10
OC1(c2cccc(C(F)(F)F)c2)CCN(c2ncnc3c2[nH]c2ccc(F)cc23)CC1	.	4%	.	-89*
CCN(Cc1ccccc1)S(=O)(=O)c1ccc2c(c1)NC(=O)CS2	1%	3%	0%	-72*
CN1Cc2cc(C(=O)N3CCC(C4CCNCC4)CC3)ccc2NC(CC(=O)O)C1=O (stereo not given)	.	.	.	-4
OCCN(CCO)c1ccc2ccccc2c1	?	1%	0%	-3
NC(=O)CC[C@@H]1NC(=O)[C@H](Cc2ccccc2)NC(=O)[C@H](Cc2ccc(O)cc2)NC(=O)CCSSC[C@@H](C(=O)N2CCC[C@H]2C(=O)N[C@@H](CCCN=C(N)N)C(=O)NCC(N)=O)NC(=O)[C@H](CC(N)=O)NC1=O	.	.	.	11
CC(=O)c1ccc(N2CCN(CC(O)COC(c3ccccc3)c3ccccc3C)CC2)cc1 (stereo not given)	12%	-6%	0%	-28
CCCC1=Nc2cc(C(=O)NCCN3CCOCC3)ccc2Sc2ccccc21	?	-4%	0%	-100*
O=c1c2ccccc2nc(COc2ccccc2)n1/N=C/c1ccc(O)cc1O	?	5%	0%	-71*
Cc1ccc(C2c3cccn3CCN2S(=O)(=O)c2ccc([N+](=O)[O-])cc2)cc1 (stereo not given)	17%	-3%	.	2
Cc1ccccc1OCCn1cnc2c(N)ncnc21	18µM*	1%	0%	0
CC(=O)c1ccc(NC(=O)c2cnn(-c3cccc(F)c3)c2-n2cccc2)cc1	.	1%	.	-68*
O=C1NN(c2ccc(F)c(Cl)c2)C(=O)/C1=C\c1cccc(OC(=O)c2cccs2)c1	10%	0%	0%	-86*
CCCNS(=O)(=O)c1cccc(C(=O)OCc2cc(=O)oc3cc(OC)ccc23)c1	13µM*	2%	0%	-13
CCc1ccc(OCC(=O)NNC(=O)c2cc(S(=O)(=O)N(C)C)ccc2N2CCCC2)cc1	-3%	-1%	-1%	-114*
CCCC(CCC)(C(=O)OCC)C(=O)OCC	.	.	.	-12
CCOc1c(N2CCOCC2)cnn(C)c1=O	.	.	.	-12
Cc1nc2ccc(S(=O)(=O)NC(CC(C)C)C(=O)NCc3ccc(Cl)cc3)cc2s1 (stereo not given)	.	1%	.	-14
O=C(c1ccncc1)N1CCN(C2CCC(c3ccccc3)CC2)CC1 (stereo not given)	-2%	0%	0%	-64*
O=C(Nc1nc(-c2ccco2)c(-c2ccco2)s1)C1CCC1	12%	0%	0%	-61*
CN1C[C@H]2c3ccccc3Oc3ccc(Cl)cc3[C@@H]2C1	.	.	.	-16
CC(=O)NCCOc1cccc2ccccc12	?	0%	0%	9
CCOc1ccc(NC(=O)c2c(NCc3sccc3C)sc3c2CCCCC3)cc1	?	1%	.	-18
COc1cc(-c2cc(OC)c3c(C)oc(C)c3c(=O)c2)ccc1OC(=O)c1cccc(Cl)c1	.	-2%	.	-76*
Fc1ccc2c(c1)-c1nc(-c3ccccc3)cc(-c3ccccc3)c1CO2	.	-1%	.	.
SMILES	Chronic BCR inh	RXFP1 agonist	B2AR arrestin	RXFP1 antagonist
O=C1c2[nH]nc(-c3ccccc3O)c2C(c2ccccc2)N1Cc1ccco1 (stereo not given)	-2%	-1%	4%	-7
O=C(C1COc2ccccc2O1)N(Cc1cccnc1)c1nc2ccc(Cl)cc2s1 (stereo not given)	6%	1%	.	0
COc1ccccc1N(C(=O)CCl)c1cn(C(C)=O)c2ccccc12	?	0%	-1%	3
Cc1cccc(-c2nc(SCc3cc(=O)c4c(C)cc(C)cc4[nH]3)n[nH]2)c1	.	-3%	.	-70*
O=C(O)c1ccc2nc(-c3ccco3)c(-c3ccco3)nc2c1	?	13%	0%	?
COc1ccc(C)cc1NC(=O)CCS(=O)(=O)c1cc2c3c(c1)CCN3C(=O)CC2	.	-1%	.	.
CN1CCN(c2ccc(-c3cc(O)c4ncccc4c3)cc2)CC1	?	0%	-1%	.
CS(=O)(=O)Oc1ccc(Br)c2cccnc12	-3%	0%	-1%	-1
CCC(Cc1ccccc1)NC(=O)c1csc2c1CCCCC2 (stereo not given)	.	0%	.	.
O=c1cc(-c2ccccc2)[nH]n1-c1nc2ccccc2[nH]1	7%	-2%	1%	-76*
COC(=O)CNc1n[nH]c(=S)[nH]c1=O	-3%	?	-1%	-15
Nc1nc2ccccc2n1Cc1ccc(F)cc1	.	.	.	-7
Cc1csc(N/N=C/c2ccc(O)c([N+](=O)[O-])c2)n1	?	0%	-1%	-8
CCOc1ccc(N2CC(NC(=O)C3CCCCC3)CC2=O)cc1 (stereo not given)	-8%	1%	.	-4
COc1cccc2sc(N(CCCN(C)C)C(=O)c3ccc(S(=O)(=O)N4CCCc5ccccc54)cc3)nc12	?	-3%	-1%	-88*
Cc1ccc(CNC(=O)c2nc(S(=O)(=O)Cc3ccc(C)cc3)ncc2Cl)cc1	.	1%	.	.
CCOc1cc(/C=N\NC(=O)OC)ccc1OC(=O)c1ccco1	0%	6%	0%	-64*
C[C@H](NC(=O)N1CCn2c1nc1ccccc12)C(=O)NC1CCCCC1	-3%	3%	0%	19
Cc1nn(-c2ccccc2)c(C)c1/C=N/NC(=O)c1cc(-c2cccs2)[nH]n1	18µM*	2%	2%	-2
CN(CC(=O)Nc1cccc(F)c1)C(=O)CSc1ccc(Br)cc1	0%	0%	0%	-72*
C=CC(=O)N1C/C(=C/c2ccc(F)cc2)C(=O)/C(=C\c2ccc(F)cc2)C1	.	.	.	-80*
CN1CCN(N)CC1	.	.	.	11
COc1ccc(NC(=O)CN(C)C(=O)CC2CCCC2)cc1	-9%	-1%	-1%	-74*
O=C(c1ccccc1)C(CN1CCCCC1)c1ccccc1 (stereo not given)	.	.	.	-82*
COc1cc2c(cc1OC)C(COc1ccc3c(C)cc(=O)oc3c1)N(C(=O)Cc1ccccc1)CC2 (stereo not given)	.	35µM*	.	-6
SMILES	Chronic BCR inh	RXFP1 agonist	B2AR arrestin	RXFP1 antagonist
COc1cccc(-c2nnc(SC(C(=O)c3c[nH]c4ccccc34)c3ccccc3)n2C)c1 (stereo not given)	?	0%	6%	-77*
CCCCCN(C(=O)COC(=O)COc1c(C)cc(C)cc1C)c1c(N)n(CCCC)c(=O)[nH]c1=O	2%	0%	0%	-69*
Cc1cccc(NC(=O)NNC(=O)c2cc3ccccc3cc2O)c1C	1%	-2%	0%	-66*
COc1ccc(CCNC(=O)Cn2nnc(-c3cccc(C(F)(F)F)c3)n2)cc1OC	.	6%	.	-3
CCOC(=O)c1cc(-c2ccccc2)n(-c2cccc(C(=O)Nc3cccc(SC)c3)c2)c1C	-6%	1%	.	-21
CC(=O)c1cccc(-n2c(=O)c3c4c(sc3n(Cc3ccccc3Cl)c2=O)CN(C(C)=O)CC4)c1	.	2%	.	.
CC(/C=C/c1ccco1)=N/NC(=O)c1ccccc1Cl	?	4%	0%	-6
Cc1ccc2[nH]c(=S)cc(C)c2c1	-10%	22%	?	-15
